Assay outcomes (PubChem)
PKA-R2B act = activators of PKA-R2B holoenzyme, primary screen, biochemical, fluorescence polarization, Cy5-IP20, human | PKA-R2B holoenzyme dissociation; R2B truncated from residue 108, S112A mutant; 0% DMSO only, 100% 113 µM cGMP | activation, % at 11.4 µM | hit rate 0.079% among 340,000 | AID 504700, 2011;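 active means activation above a cutoff set at the mean over all compounds plus 3 SD, cut at about 18% in these data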;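 further: higher means more holoenzyme dissociation and a rise in polarization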
ANO1 activ = TMEM16A chloride channel activators or potentiators, primary screen, cell-based, HTS; B-score at 10 µM; Anoctamin-1 (Mus musculus), Q8BHY3; HEK293 TMEM16A/YFP-H148Q/I152L, iodide quench fluorescence; stronger effect = lower value; hit rate 0.3% among 340,000;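 active means fluorescence-ratio B-score plate-corrected deviation score at least 3 library SD below zero, with starting fluorescence score within 5 deviations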;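 further: channel opened by trigger with iodide after compound preincubation; score built on the fluorescence ratio of max minus min over baseline; more negative score means more quench and so TMEM16A activation or potentiation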
Target sequence (Q8BHY3 whole entry, looked up): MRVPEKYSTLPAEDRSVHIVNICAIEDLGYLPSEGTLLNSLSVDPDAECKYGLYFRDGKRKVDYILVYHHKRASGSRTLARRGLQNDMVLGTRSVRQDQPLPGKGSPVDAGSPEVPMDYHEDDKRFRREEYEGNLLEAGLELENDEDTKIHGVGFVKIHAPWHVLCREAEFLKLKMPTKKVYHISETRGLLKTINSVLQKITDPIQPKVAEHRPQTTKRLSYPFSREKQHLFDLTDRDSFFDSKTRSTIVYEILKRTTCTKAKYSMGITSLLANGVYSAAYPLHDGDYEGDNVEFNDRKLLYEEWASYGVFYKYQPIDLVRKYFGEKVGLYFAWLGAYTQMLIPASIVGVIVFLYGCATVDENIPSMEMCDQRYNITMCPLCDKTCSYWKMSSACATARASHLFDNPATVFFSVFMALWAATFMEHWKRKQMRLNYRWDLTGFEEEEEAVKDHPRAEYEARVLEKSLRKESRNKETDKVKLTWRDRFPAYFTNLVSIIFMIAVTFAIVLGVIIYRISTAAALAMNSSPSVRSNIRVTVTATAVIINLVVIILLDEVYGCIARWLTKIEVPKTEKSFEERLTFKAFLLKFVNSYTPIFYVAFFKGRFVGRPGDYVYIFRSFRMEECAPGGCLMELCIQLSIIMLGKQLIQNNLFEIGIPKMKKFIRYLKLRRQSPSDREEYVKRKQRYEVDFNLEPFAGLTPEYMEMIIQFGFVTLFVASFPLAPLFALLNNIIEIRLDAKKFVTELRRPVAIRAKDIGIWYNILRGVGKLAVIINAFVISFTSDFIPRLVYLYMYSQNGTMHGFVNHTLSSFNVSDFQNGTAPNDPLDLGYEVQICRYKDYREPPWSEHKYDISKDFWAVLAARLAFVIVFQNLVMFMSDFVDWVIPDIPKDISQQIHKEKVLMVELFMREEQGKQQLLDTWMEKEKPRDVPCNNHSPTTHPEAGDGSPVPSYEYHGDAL
CHT allo act = CHT positive allosteric modulators, primary screen, cell-based, membrane potential dye, choline EC20; CHT-expressing cells; stronger effect = higher value; LV-AA mutant CHT in HEK293 cells; hit rate 0.49% among 310,000; High affinity choline transporter 1 (Homo sapiens), Q9GZV3; B-score at 10 µM;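 active means initial fluorescence not abnormally high and integrated response B-score, plate-corrected, over 3 SD above library mean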
CHT inh = inhibitors of human choline transporter CHT; High affinity choline transporter 1 (Homo sapiens), Q9GZV3; CHT-expressing cells, membrane potential dye, choline response; stronger effect = lower value; B-score at 10 µM; hit rate 0.86% among 310,000; AID 488975, 2010;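 active means B-score over 3 SD under the library average, and starting fluorescence ratio not unusually high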;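 further: choline stimulus applied at its EC90 after an EC20 pre-addition; B-score computed on integrated fluorescence ratio after choline addition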
ANO1 block = TMEM16A chloride channel inhibitors, primary screen, cell-based, HTS | Anoctamin-1 (Mus musculus), Q8BHY3 | HEK293 TMEM16A/YFP iodide influx fluorescence, ionomycin | normalized B-score (activity score, 25-100; higher = stronger inhibition) at 10 µM | hit rate 1.2% among 310,000;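 active means ratio plate-corrected score three or more library SD toward inhibition, starting fluorescence score within five deviations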;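 further: score derived from kinetic fluorescence span divided by baseline fluorescence per well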
PKA-R1A act = activators of PKA-R1A holoenzyme, primary screen, biochemical, fluorescence polarization, Cy5-IP20, bovine R1A, mouse PKAc | hit rate 0.083% among 340,000 | cAMP-dependent protein kinase type I-alpha regulatory subunit (Bos taurus) + … | PKA-R1A dissociation; scaled: DMSO 0%, 113 µM cGMP 100% | activation, % at 11.4 µM;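 active means percent activation above the mean of all tested compounds plus 3 SD, cut at about 19% in these data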;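 further: higher means more PKAc released from R1A so a rise in polarization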
CHT block conf = CHT inhibitors, confirmation, cell-based, membrane potential dye, duplicate; shares compounds with CHT inh; CHT-expressing cells, choline membrane potential dye; LV-to-AA substituted CHT, HEK293 cells; CHT activity remaining % of control (stronger effect = lower value), % at 10 µM; hit rate 70% among 2,400; AID 493221, 2011;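 active means choline transporter activity left, mean of duplicates at 10 µM, below buffer-only control mean minus 3 SD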;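 further: depolarization triggered by choline at its EC90 following an EC20 pre-addition; 0% = hemicholinium-3 full block and 100% = buffer-only control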
HEK293 CHT ctr = membrane potential effects in parental HEK293, counter-screen for CHT inhibitor project, cell-based, membrane potential dye; shares compounds with CHT inh; choline response; active = decrease or increase beyond buffer ±3SD; membrane potential ratio readout (active if shifted either direction beyond buffer ±3SD; no single direction) at 10 µM; hit rate 4% among 2,400; AID 493222, 2011;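 further: parental cells lack the transporter so any hit is non-specific; ratio is peak minus trough fluorescence over baseline after EC90 choline challenge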
Numbers without * were called inactive. Sampled rows, rich in hits. Any-hit rate of the full collection: about 2.5%.

Screening Cc1cc(OCc2cc(C(=O)NCCN3CCCCC3CO)no2)cc(C)c1Cl (centres undefined) returned PKA-R2B act -3, ANO1 activ inactive, CHT allo act inactive, CHT inh -5.4*, ANO1 block inactive, PKA-R1A act -5, CHT block conf 49%* and HEK293 CHT ctr inactive.
COc1ccc(CNC(=O)c2cccnc2)cc1 was read as PKA-R2B act 12, ANO1 activ inactive, CHT allo act inactive, CHT inh inactive, ANO1 block inactive and PKA-R1A act 7.
Screening Cc1ccccc1Cn1c(C)nc2ccccc21 returned PKA-R2B act -1, ANO1 activ inactive, CHT allo act inactive, CHT inh inactive, ANO1 block inactive and PKA-R1A act -3.
Cc1noc(C)c1COC(=O)c1cc(F)c(F)cc1Cl was read as PKA-R2B act -10, ANO1 activ inactive, CHT allo act inactive, CHT inh inactive, ANO1 block inactive and PKA-R1A act -16.
For O=C(NCc1cccc(C(F)(F)F)c1)c1cc(Cl)ccc1Cl the results were PKA-R2B act -6, ANO1 activ inactive, CHT allo act inactive, CHT inh -5.8*, ANO1 block inactive, PKA-R1A act -7, CHT block conf inactive and HEK293 CHT ctr inactive.
Screening O=C(CN1C(=O)COc2ccccc21)N1CCCC1 returned PKA-R2B act -2, ANO1 activ inactive, CHT allo act inactive, CHT inh inactive, ANO1 block inactive and PKA-R1A act 7.
O=C(c1cccc(OC2CCN(Cc3ccc(F)cc3Cl)CC2)c1)N1CCCC1 was read as PKA-R2B act -2, ANO1 activ inactive, CHT allo act inactive, CHT inh -5.4*, ANO1 block inactive, PKA-R1A act -6, CHT block conf 36%* and HEK293 CHT ctr inactive.
Nc1cc(=O)[nH]c(N2CCN(c3ccccc3)CC2)n1 was read as PKA-R2B act 4, ANO1 activ inactive, CHT allo act inactive, CHT inh inactive, ANO1 block inactive and PKA-R1A act -14.
`O=C(Nc1ccc(F)cc1)Nc1ccccc1NS(=O)(=O)c1cccs1` gave PKA-R2B act 6, ANO1 activ inactive, CHT allo act inactive, CHT inh -5.3*, ANO1 block inactive, PKA-R1A act 2, CHT block conf inactive and HEK293 CHT ctr inactive.
`CC(=O)N(C)c1ccc(OCC(O)CN(c2ccccc2C)S(=O)(=O)c2ccc(C)cc2)cc1` (centres undefined) gave PKA-R2B act -6, ANO1 activ inactive, CHT allo act inactive, CHT inh -18*, ANO1 block inactive, PKA-R1A act -2, CHT block conf -11%* and HEK293 CHT ctr inactive.
COc1ccccc1Nc1ncnc2ccc(C)cc12 was read as PKA-R2B act -3, ANO1 activ inactive, CHT allo act inactive, CHT inh -5.4*, ANO1 block inactive, PKA-R1A act 0, CHT block conf 61%* and HEK293 CHT ctr inactive.
Screening CCN(CC)CCCn1c2c(c(SCC(=O)Nc3cccc4ccccc34)nc1=O)CCC2 returned PKA-R2B act 3, ANO1 activ inactive, CHT allo act inactive, CHT inh inactive, ANO1 block inactive and PKA-R1A act -4.
For CN(CCC#N)C(=O)COC(=O)[C@H](Cc1ccccc1)N1C(=O)c2ccccc2C1=O the results were PKA-R2B act -2, ANO1 activ inactive, CHT allo act inactive, CHT inh inactive, ANO1 block inactive and PKA-R1A act -9.
Screening CSc1ccc(C(=O)C2CCCN(C(=O)c3ccsc3)C2)cc1 (centres undefined) returned PKA-R2B act 3, ANO1 activ inactive, CHT allo act inactive, CHT inh -5.2*, ANO1 block inactive, PKA-R1A act -6, CHT block conf 69%* and HEK293 CHT ctr inactive.
`CC1CCC(NC(=O)c2cccc(S(=O)(=O)N3CCN(c4ccc(F)cc4)CC3)c2)CC1` (centres undefined) gave PKA-R2B act 7, ANO1 activ inactive, CHT allo act inactive, CHT inh -5.6*, ANO1 block inactive, PKA-R1A act -9, CHT block conf inactive and HEK293 CHT ctr inactive.
Screening CSc1ccc(C(=O)N2CCC(n3nccc3NC(=O)C3CC3)CC2)cc1 returned PKA-R2B act -4, ANO1 activ inactive, CHT allo act inactive, CHT inh inactive, ANO1 block inactive and PKA-R1A act -9.
For O=C(Nc1nc2c(ccc3ccccc32)s1)c1cc([N+](=O)[O-])ccc1N1CCOCC1 the results were CHT allo act inactive, CHT inh inactive and ANO1 block inactive.
For O=C(O)COc1cccc(NC(=O)c2ccccc2)c1 the results were PKA-R2B act -4, ANO1 activ inactive, CHT allo act inactive, CHT inh inactive, ANO1 block inactive and PKA-R1A act 2.
`CCCNC(=O)c1ccccc1NC(=O)c1ccc2c(c1)NC(=O)C(C)S2` (centres undefined) gave PKA-R2B act 0, ANO1 activ inactive, CHT allo act inactive, CHT inh -5.9*, ANO1 block inactive, PKA-R1A act -5, CHT block conf 65%* and HEK293 CHT ctr inactive.
`COc1ccc(NC(C)(C)c2nnnn2-c2c(C)cccc2C)cc1` gave PKA-R2B act 10, ANO1 activ inactive, CHT allo act inactive, CHT inh -5.4*, ANO1 block inactive, PKA-R1A act 0, CHT block conf 59%* and HEK293 CHT ctr inactive.
